The results in this text go back to paper PMC4336329 (PLoS ONE, 2015).

In all, about 310,000 compounds went through this assay and about 14,000 (4.5%) showed an effect of 50% or more. Effects have a minus sign here. For the sample, strong results were picked, then their nearest neighbours and some compounds at random.
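Further: peak tail current of the secondary pulse compared with the same well before compound.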

Chain of human ether-à-go-go-related gene (hERG) potassium channel (Q12809 whole entry, looked up): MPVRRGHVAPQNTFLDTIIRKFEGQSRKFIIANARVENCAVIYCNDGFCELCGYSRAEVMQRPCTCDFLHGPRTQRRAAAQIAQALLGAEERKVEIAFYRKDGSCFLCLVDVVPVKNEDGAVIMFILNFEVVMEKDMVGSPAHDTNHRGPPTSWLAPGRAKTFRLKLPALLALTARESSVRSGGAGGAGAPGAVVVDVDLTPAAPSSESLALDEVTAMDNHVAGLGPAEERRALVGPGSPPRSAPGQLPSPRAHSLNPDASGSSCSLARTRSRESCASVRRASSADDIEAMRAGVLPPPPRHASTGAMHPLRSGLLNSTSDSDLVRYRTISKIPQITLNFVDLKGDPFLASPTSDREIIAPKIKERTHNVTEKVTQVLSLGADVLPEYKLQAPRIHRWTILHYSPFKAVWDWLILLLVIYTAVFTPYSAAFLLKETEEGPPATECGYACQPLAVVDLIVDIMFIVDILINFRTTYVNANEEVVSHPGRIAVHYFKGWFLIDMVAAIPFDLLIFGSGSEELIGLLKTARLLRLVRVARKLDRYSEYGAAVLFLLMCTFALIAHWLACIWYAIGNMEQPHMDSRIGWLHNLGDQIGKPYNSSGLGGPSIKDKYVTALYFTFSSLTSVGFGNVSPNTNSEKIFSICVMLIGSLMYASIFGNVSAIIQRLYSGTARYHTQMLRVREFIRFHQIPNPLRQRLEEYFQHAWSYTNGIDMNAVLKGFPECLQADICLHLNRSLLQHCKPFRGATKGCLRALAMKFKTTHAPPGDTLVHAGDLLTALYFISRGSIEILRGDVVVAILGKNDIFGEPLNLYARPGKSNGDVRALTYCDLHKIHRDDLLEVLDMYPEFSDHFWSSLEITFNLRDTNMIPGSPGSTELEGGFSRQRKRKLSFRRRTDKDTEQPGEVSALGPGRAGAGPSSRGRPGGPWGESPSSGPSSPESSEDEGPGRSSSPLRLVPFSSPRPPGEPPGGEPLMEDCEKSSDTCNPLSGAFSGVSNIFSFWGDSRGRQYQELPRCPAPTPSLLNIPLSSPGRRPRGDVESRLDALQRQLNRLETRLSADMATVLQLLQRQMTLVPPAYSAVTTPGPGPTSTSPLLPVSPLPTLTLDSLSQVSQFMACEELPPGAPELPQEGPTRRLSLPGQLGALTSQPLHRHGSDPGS

This experiment concerns the target human ether-à-go-go-related gene (hERG) potassium channel (human, UniProt Q12809). Briefly: primary screen, population patch clamp on CHO cells stably expressing hERG; higher = less effect of the substance.
`O=C(c1ccccc1)N1N=C(c2ccc(F)cc2)CC1(O)C(F)(F)F` (stereo not drawn): the “hERG current change (%, negative = inhibition) at 10uM” value was -5.31%.
Turning to `CCOC(=O)C1(CCOc2ccccc2)CCN(Cc2ccc(OC)cc2)CC1`, the “hERG current change (%, negative = inhibition) at 10uM” value is on record as -75.1%.
For the compound `Cc1cc(C)c2nc(N3CCCN(C(=O)c4cnccn4)CC3)c(C#N)cc2c1`, the “hERG current change (%, negative = inhibition) at 10uM” value worked out at -38.5%.
As to `Cc1ccc(C)c(C(=O)CN2C(=O)c3ccccc3C2=O)c1`, the “hERG current change (%, negative = inhibition) at 10uM” value is on record as 9.96%.
On to `Cc1cccc(N2CCN(Cc3nc(-c4ccc(F)cc4F)oc3C)CC2)n1`, for which the “hERG current change (%, negative = inhibition) at 10uM” value is given as -41.3%.
Turning to `N#Cc1nc(-c2cccs2)oc1NCc1ccco1`, the “hERG current change (%, negative = inhibition) at 10uM” value is given as -5.22%.
On to `CS(=O)(=O)N(CC(=O)Nc1ccc(F)cc1)C1CCCCC1`, for which the “hERG current change (%, negative = inhibition) at 10uM” value is recorded as 12.6%.
Turning to `COc1ccc(N2C(=O)CN=C2Nc2nc(C)cc(C)n2)cc1OC`, the “hERG current change (%, negative = inhibition) at 10uM” value was -4.68%.
Then `Cc1ccccc1N(CC(=O)NCc1ccco1)C(=O)CNS(=O)(=O)c1ccc(F)cc1`, with -16%; and `CCCn1c(=N)c(S(=O)(=O)c2ccccc2)cc2c(=O)n3cccc(C)c3nc21`, with 0.577%; and `Cc1ccc(NC(NC(=O)OCCn2c([N+](=O)[O-])cnc2C)C(Cl)(Cl)Cl)cc1` (stereo not drawn), with 6.71%.
For the compound `CCc1ccc(S(=O)(=O)Nc2c(C)n(C)n(-c3ccccc3)c2=O)cc1`, the “hERG current change (%, negative = inhibition) at 10uM” value was -2.47%.
In the case of `COc1ccc(-c2nc(C#N)c(N3CCC(C(N)=O)CC3)o2)cc1OC`, the “hERG current change (%, negative = inhibition) at 10uM” value is listed as -10.3%.
For `COc1ccccc1NC(=O)c1ccc(-n2cccn2)nc1`, the “hERG current change (%, negative = inhibition) at 10uM” value is on record as 3.91%.
As for `CCN(CC)C(=O)CSc1ncnc2c1cnn2-c1ccccc1`, the “hERG current change (%, negative = inhibition) at 10uM” value came out at -14.2%.
In the case of `Cc1ccc2c(c1)nnn2C1CCN(C(=O)C23CC4CC(CC(C4)C2)C3)CC1`, the “hERG current change (%, negative = inhibition) at 10uM” value is reported as 1.11%.
With `Cn1c(CSCc2ccc(Cl)cc2)nnc1SCC(=O)Nc1nc2ccccc2s1`, the “hERG current change (%, negative = inhibition) at 10uM” value was determined as 9.45%.
Take `O=C(Nc1ccc(CN2CCOCC2)cc1)c1ccc(-c2cccc([N+](=O)[O-])c2)o1`: the “hERG current change (%, negative = inhibition) at 10uM” value was -48.3%.
Then `O=C1C=C(c2ccc3ncccc3c2)C[C@@H](c2ccc(Cl)cc2)C1`, with -3.34%.
As for `COc1ccc(N2CC(C(=O)Nc3ccc(S(=O)(=O)N4CCOCC4)cc3)CC2=O)cc1` (stereo not drawn), the “hERG current change (%, negative = inhibition) at 10uM” value was 13.4%.
On to `O=C(NCC(=O)N1CCN(C(=O)c2ccco2)CC1)c1cccc(Cl)c1`, for which the “hERG current change (%, negative = inhibition) at 10uM” value is -48.6%.
As for `COCCOC(=O)c1c(N)n(CCCN2CCOCC2)c2nc3ccccc3nc12`, the “hERG current change (%, negative = inhibition) at 10uM” value is listed as -53.3%.
As for `CC(C#N)Sc1nnc(-c2ccccc2F)n1C1CC1` (stereo not drawn), the “hERG current change (%, negative = inhibition) at 10uM” value came out at 18.2%.
For `COc1ccc(CN2CCC(n3nccc3NC(=O)CCCc3ccccc3)CC2)cc1C` the value was -93.3%; for `OC(CN1CCC(Cc2ccccc2)CC1)C(F)(F)F` (stereo not drawn), 5.97%; for `C=CCCC(=O)Nc1nc(C)c(-c2csc(Nc3ccccc3OC)n2)s1`, 3.6%.
As to `O=C(CSc1ccc2nnc(-c3ccccn3)n2n1)N1CCN(c2ccccc2)CC1`, the “hERG current change (%, negative = inhibition) at 10uM” value is listed as -86.7%.
On to `Cc1sc2ncnc(NCCCN3CCCC3=O)c2c1C`, for which the “hERG current change (%, negative = inhibition) at 10uM” value is given as 3.27%.
For the compound `Cc1ccc(CN2CCN(CC(=O)N3CCC(C(N)=O)CC3)C2=O)cc1`, the “hERG current change (%, negative = inhibition) at 10uM” value was 5.43%.
With `O=C(Nc1cccc(Br)c1)c1ccc(CN2CCc3ccccc3C2)cc1`, the “hERG current change (%, negative = inhibition) at 10uM” value was -1.55%.
Then `COC(=O)c1ccccc1NC(=O)CN1CCCCC1`, with 9.99%; and `CC1(C)CC(=O)C2=C(C1)OC(N)=C(C#N)C21CCN(C(=O)OCc2ccccc2)CC1`, with -2.49%.
Consider `O=C(Nc1ccc(F)cc1F)C1CCCN1S(=O)(=O)c1ccc(-c2ccc(=O)[nH]n2)s1` (stereo not drawn), for which the “hERG current change (%, negative = inhibition) at 10uM” value is listed as -33.5%.
As to `CCOc1ccc(Nc2nc(N)c3ccccc3n2)cc1.Cl`, the “hERG current change (%, negative = inhibition) at 10uM” value was -41.8%.
Turning to `CCC(=O)c1ccc(OCC(=O)Nc2cc(S(=O)(=O)N3CCCCC3)ccc2N2CCN(CC)CC2)cc1`, the “hERG current change (%, negative = inhibition) at 10uM” value was -84.3%.
Take `Cl.O=[N+]([O-])c1cc(CN(CCO)CCO)ccc1O`: the “hERG current change (%, negative = inhibition) at 10uM” value is -2.79%.
With `O=C(OCC(=O)c1ccccc1Cl)c1cnccn1`, the “hERG current change (%, negative = inhibition) at 10uM” value came to -0.611%.
Regarding `O=c1c2ccccc2nc2n1CC/C2=C\N1CCN(c2ccc([N+](=O)[O-])cc2)CC1`, the “hERG current change (%, negative = inhibition) at 10uM” value is listed as -78.1%.
For the compound `O=C(c1ccc(Cl)cc1Cl)N1CCC(c2nc3c(nnn3Cc3ccco3)c(=O)[nH]2)CC1`, the “hERG current change (%, negative = inhibition) at 10uM” value is given as -69%.
`c1ccc(CNc2c3ccccc3nc3ccccc23)cc1`: the “hERG current change (%, negative = inhibition) at 10uM” value is reported as -77.1%.
For `CC(c1ccco1)N(C(=O)c1ccccc1NS(=O)(=O)c1ccc(Cl)c([N+](=O)[O-])c1)c1ccccn1` (stereo not drawn), the “hERG current change (%, negative = inhibition) at 10uM” value is on record as -6.14%.
With `COc1ccc(OCC(=O)OCC(=O)N2CC(=O)Nc3ccccc32)cc1`, the “hERG current change (%, negative = inhibition) at 10uM” value is listed as -3.16%.
Then `N#CC(CO)(Cc1ccc(OC(F)F)cc1)c1nc2ccccc2[nH]1` (stereo not drawn), with -52%; and `COc1cccc(NC(=O)CN2CCC(C)CC2)c1`, with 1.52%; and `CCOc1ccc(CC(=O)Nc2ccc(S(=O)(=O)N3CCCC3)cc2)cc1`, with 10.4%.
In the case of `COc1ccc(N(CC(=O)N2CCc3ccccc3C2)S(=O)(=O)c2ccccc2)cc1`, the “hERG current change (%, negative = inhibition) at 10uM” value is -32.1%.
For the compound `CN(Cc1cnn(C)c1)C(=O)c1ccc(OC2CCN(CCc3ccccc3)CC2)cc1`, the “hERG current change (%, negative = inhibition) at 10uM” value is -42.9%.
In the case of `O=C(CCn1nc(-c2ccc(Cl)cc2)ccc1=O)N1CCOCC1`, the “hERG current change (%, negative = inhibition) at 10uM” value is -36.9%.
Consider `Cc1ccc(OC(=S)Nc2ccc(F)cc2)cc1`, for which the “hERG current change (%, negative = inhibition) at 10uM” value is listed as 7.01%.
Then `Cc1ccc(NC(=O)COC(=O)c2cc(=O)c3ccccc3o2)cc1F`, with 12.9%; and `CC[C@H]1CN(C)CCc2c([nH]c3ccccc23)C(=O)C[C@@H]1/C(=C\OC)C(=O)OC`, with -69.5%.
As to `CCOc1cc(CNC(C)(C)C)ccc1OCC(=O)Nc1cccc(C(F)(F)F)c1.Cl`, the “hERG current change (%, negative = inhibition) at 10uM” value is -13.7%.
`O=C(NCC1CCCO1)c1ccc(Oc2ccc([N+](=O)[O-])cc2Cl)cc1` (stereo not drawn): the “hERG current change (%, negative = inhibition) at 10uM” value is on record as -41.6%.
Turning to `Cc1nc(-c2ccc(Cl)cc2)sc1C1(C)CC(c2ccc(C#N)cc2)=NO1` (stereo not drawn), the “hERG current change (%, negative = inhibition) at 10uM” value is reported as -29.2%.
Consider `CCc1ccc(NS(=O)(=O)c2cc3[nH]c(=O)c(=O)[nH]c3cc2C)cc1`, for which the “hERG current change (%, negative = inhibition) at 10uM” value was 9.15%.
Consider `CCN(CC)CCCn1c(=S)[nH]c2ncccc2c1=O`, for which the “hERG current change (%, negative = inhibition) at 10uM” value worked out at -15.9%.
Take `O=C(O)c1ccccc1C(=O)N1CC=C(c2ccccc2)CC1`: the “hERG current change (%, negative = inhibition) at 10uM” value amounted to 3.44%.
For the compound `COc1ccc(C(CNC(=O)c2cccc(NS(=O)(=O)c3ccc(C)c(F)c3)c2)N2CCOCC2)cc1` (stereo not drawn), the “hERG current change (%, negative = inhibition) at 10uM” value was -9.43%.
For `O=C(CC(c1ccccc1)c1ccccc1)N1CCN(c2ccccn2)CC1` the value was -53.4%; for `CCOCc1nnc(NC(=O)C2CC(=O)N(C3CCCC3)C2)s1` (stereo not drawn), 4.92%.
As for `Cc1nccn1Cc1ccccc1`, the “hERG current change (%, negative = inhibition) at 10uM” value was 25.1%.
Turning to `Cc1c(Nc2nc(C(F)(F)F)nc3ccccc23)c(=O)n(-c2ccccc2)n1C`, the “hERG current change (%, negative = inhibition) at 10uM” value stood at -1.37%.
With `CCNC(=O)CC1C(=O)N(c2cccc(OC)c2)C(=O)N1CCOC` (stereo not drawn), the “hERG current change (%, negative = inhibition) at 10uM” value was 8.39%.
For `CCOc1ccc(CN2CCN(C(=O)c3ccccc3)CC2)cc1` the value was -39.5%.
`Cn1c(N)c(C(=O)COC(=O)CCCc2nc3ccccc3s2)c(=O)n(C)c1=O`: the “hERG current change (%, negative = inhibition) at 10uM” value is on record as 9.03%.
With `Cc1cc(C)n(CCC(=O)Nc2ccc3c(c2)OCCO3)n1`, the “hERG current change (%, negative = inhibition) at 10uM” value was 17.1%.
For the compound `COc1ccc(Nc2nc(NCC3CCCO3)c3ccccc3n2)c(OC)c1.Cl` (stereo not drawn), the “hERG current change (%, negative = inhibition) at 10uM” value is -71.7%.
For `O=C(CN1CCN(Cc2ccccc2)CC1)N=Nc1c(O)[nH]c2ccccc12`, the “hERG current change (%, negative = inhibition) at 10uM” value is recorded as -65%.
For `O=C(CSc1nnc(-c2cccs2)o1)N1CCCc2ccccc21` the value was 3.02%.
For `CN(C)Cc1c(C(=O)N/N=C/CCc2ccccc2)nnn1-c1nonc1N` the value was -31.1%.
For the compound `COc1ccc(C(=O)OCC(=O)c2ccc(C3CCCCC3)cc2)cc1`, the “hERG current change (%, negative = inhibition) at 10uM” value is reported as 5.66%.
Take `O=C(O)CNc1nc(Cl)ccc1[N+](=O)[O-]`: the “hERG current change (%, negative = inhibition) at 10uM” value is on record as 6.24%.
For `COc1ccc(CNCc2ccc3c(c2)OCO3)cc1Br.O=C(O)C(=O)O` the value was -23.1%.
Then `Cc1c(N2CCCC2)cc2c(c1NC(=O)c1ccccc1Cl)C(C)(C)CC2(C)C`, with -25.6%.
In the case of `Cc1ccc(S(=O)(=O)NCC(=O)OCC(=O)c2ccc(Br)s2)cc1`, the “hERG current change (%, negative = inhibition) at 10uM” value is -52.7%.
`CCS(=O)(=O)N1CCC(C(=O)Nc2cccc(F)c2)CC1`: the “hERG current change (%, negative = inhibition) at 10uM” value stood at -6.51%.
As for `O=C(CSc1nnc(-c2cccnc2)n1-c1ccccc1)Nc1ccc2c(c1)OCO2`, the “hERG current change (%, negative = inhibition) at 10uM” value is -6.74%.
For the compound `Cl.Clc1ccc(OCc2nnc(SCCN3CCCCC3)n2Cc2ccco2)cc1`, the “hERG current change (%, negative = inhibition) at 10uM” value is -75.9%.
Turning to `Cc1ccc(O)c(NC(=O)c2ccc3c(c2)C(=O)N(Cc2ccco2)C3=O)c1`, the “hERG current change (%, negative = inhibition) at 10uM” value was 3.81%.
With `CCOc1ccc(NC(=O)CSc2nncn2C)cc1`, the “hERG current change (%, negative = inhibition) at 10uM” value is listed as 18.7%.
With `CCc1cc(=O)oc2cc(OS(C)(=O)=O)ccc12`, the “hERG current change (%, negative = inhibition) at 10uM” value is reported as -5.44%.
In the case of `Cc1nc2c(C#N)cnn2c2c1CCN2CC1CCCO1` (stereo not drawn), the “hERG current change (%, negative = inhibition) at 10uM” value is -51.7%.
In the case of `CCOc1ccc(/C=N/NC(=O)NC23CC4CC(CC(C4)C2)C3)cc1O`, the “hERG current change (%, negative = inhibition) at 10uM” value was -10.9%.
With `CCCCNCC(O)(c1ccc(Cl)cc1)c1ccc(Cl)cc1`, the “hERG current change (%, negative = inhibition) at 10uM” value was -68%.
For `CN(C)CCNC(=O)c1ccc(CS(=O)(=O)c2ccc(Br)cc2)o1` the value was -3.14%; for `Cn1c(=O)c2cn(Cc3ccc(Cl)cc3)cc2n(C)c1=O`, -1.75%; for `COc1cc(/C=N/NC(=O)CSc2n[nH]c(=O)[nH]c2=O)cc(OC)c1O`, 28.8%.
